# Target: Protein kinase C alpha type (Homo sapiens) (UniProt P17252)
# Settings: at 10 µM
row,SMILES,residual activity
1,COc1ccc2c(c1)c(C1=C(c3c[nH]c4ccccc34)C(=O)NC1=O)cn2CCCN(C)C,0%
2,Nc1ncnc2c1cnn2-c1ccccc1,97%
3,c1ccc(-c2cnc(Nc3ccc(OCCN4CCCC4)cc3)s2)cc1,110%
4,NCCNc1ncc(C(N)=O)c(Nc2cccc(C(F)(F)F)c2)n1,8%
5,O=C(O)/C=C/c1cc(Br)c(Br)c(Br)c1Br,102%
6,CC(C)(C)c1nc2c3ccc(F)cc3c3c(=O)[nH]ccc3c2[nH]1,62%
7,O=C1Cc2c([nH]c3ccc([N+](=O)[O-])cc23)-c2ccccc2N1,105%
8,COc1cc2ncnc(Nc3cccc(Cl)c3)c2cc1OC,108%
9,COc1cc2nccc(Oc3ccc(NC(=S)NC(=O)c4ccccc4C)cc3)c2cc1OC,99%
10,O=C(CCCc1ccc(-c2ccccc2F)cc1)Nc1ccc(O)cc1,108%
11,O=C1NC(=O)C(c2c[nH]c3ccccc23)=C1c1c[nH]c2ccccc12,4%
12,Cn1c2ccccc2c2c3c(c4c5ccccc5n(CCC#N)c4c21)CNC3=O,3%
13,Cn1sc(=O)n(Cc2ccccc2)c1=O,3%
14,COc1cc2c(cc1OC)-c1n[nH]c(Nc3cccc(F)c3)c1C2,99%
15,CC(C)(C)n1nc(Cc2cccc3ccccc23)c2c(N)ncnc21,93%
16,Nc1ncnc2c1c(-c1ccc(Oc3ccccc3)cc1)cn2C1CCCC1,98%
17,O=C1NC(=O)c2c1c1c3ccccc3[nH]c1n1cncc21,84%
18,NC(=O)Nc1sc(-c2ccc(F)cc2)cc1C(N)=O,54%
19,CCCC(=O)Oc1ccc2[nH]c(C(=O)c3cc4ccccc4[nH]3)cc2c1,108%

# Target: Protein kinase C beta type (Homo sapiens) (UniProt P05771)
# Settings: at 1 µM
# Protein kinase C beta type (Homo sapiens), sequence (P05771 2-671 limits assumed): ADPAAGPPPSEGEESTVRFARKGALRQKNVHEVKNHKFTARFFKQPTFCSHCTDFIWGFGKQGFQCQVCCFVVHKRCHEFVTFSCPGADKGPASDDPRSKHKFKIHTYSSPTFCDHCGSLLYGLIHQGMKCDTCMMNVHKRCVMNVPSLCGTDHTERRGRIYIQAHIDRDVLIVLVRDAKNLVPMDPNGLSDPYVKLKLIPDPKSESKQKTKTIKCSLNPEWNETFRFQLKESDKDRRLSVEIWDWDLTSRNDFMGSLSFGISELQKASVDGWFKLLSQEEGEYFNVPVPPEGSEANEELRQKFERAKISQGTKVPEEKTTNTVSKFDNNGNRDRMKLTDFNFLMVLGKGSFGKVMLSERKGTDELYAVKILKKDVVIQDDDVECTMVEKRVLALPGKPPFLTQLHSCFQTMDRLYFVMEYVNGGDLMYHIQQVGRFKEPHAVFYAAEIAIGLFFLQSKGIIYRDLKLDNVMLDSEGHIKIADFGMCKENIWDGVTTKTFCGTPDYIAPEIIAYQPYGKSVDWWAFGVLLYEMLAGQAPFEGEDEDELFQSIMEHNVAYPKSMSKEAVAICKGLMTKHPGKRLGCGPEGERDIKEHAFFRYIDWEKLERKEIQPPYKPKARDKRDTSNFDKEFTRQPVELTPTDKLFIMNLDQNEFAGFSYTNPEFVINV
row,SMILES,residual activity
1,COc1ccc2c(c1)c(C1=C(c3c[nH]c4ccccc34)C(=O)NC1=O)cn2CCCN(C)C,4%
2,c1ccc(-c2cnc(Nc3ccc(OCCN4CCCC4)cc3)s2)cc1,121%
3,NCCNc1ncc(C(N)=O)c(Nc2cccc(C(F)(F)F)c2)n1,106%
4,O=C(O)/C=C/c1cc(Br)c(Br)c(Br)c1Br,124%
5,COc1cc2ncnc(Nc3cccc(Cl)c3)c2cc1OC,110%
6,CCN(CC)CCNC(=O)c1c(C)[nH]c(/C=C2\C(=O)Nc3ccc(Cl)cc32)c1C,125%
7,O=C(CCCc1ccc(-c2ccccc2F)cc1)Nc1ccc(O)cc1,112%
8,O=C1NC(=O)C(c2c[nH]c3ccccc23)=C1c1c[nH]c2ccccc12,66%
9,O=C(c1ccccc1)c1ccc(N2CCOCC2)cc1O,120%
10,Nc1ncnc2[nH]nc(Nc3ccc(F)cc3)c12,122%
11,Cn1c2ccccc2c2c3c(c4c5ccccc5n(CCC#N)c4c21)CNC3=O,6%
12,CCCCc1c(-c2ccc(OC)cc2)[nH]c2nccnc12,101%
13,Cn1sc(=O)n(Cc2ccccc2)c1=O,94%
14,COc1cc2c(cc1OC)-c1n[nH]c(Nc3cccc(F)c3)c1C2,104%
15,CC(C)(C)n1nc(Cc2cccc3ccccc23)c2c(N)ncnc21,119%
16,Nc1ncnc2c1c(-c1ccc(Oc3ccccc3)cc1)cn2C1CCCC1,103%
17,NC(=O)Nc1sc(-c2ccc(F)cc2)cc1C(N)=O,103%

# Target: Protein kinase C beta type (Homo sapiens) (UniProt P05771)
# Settings: at 10 µM
row,SMILES,residual activity
1,COc1ccc2c(c1)c(C1=C(c3c[nH]c4ccccc34)C(=O)NC1=O)cn2CCCN(C)C,-1%
2,c1ccc(-c2cnc(Nc3ccc(OCCN4CCCC4)cc3)s2)cc1,116%
3,NCCNc1ncc(C(N)=O)c(Nc2cccc(C(F)(F)F)c2)n1,60%
4,COc1cc2ncnc(Nc3cccc(Cl)c3)c2cc1OC,106%
5,CCN(CC)CCNC(=O)c1c(C)[nH]c(/C=C2\C(=O)Nc3ccc(Cl)cc32)c1C,117%
6,O=C(CCCc1ccc(-c2ccccc2F)cc1)Nc1ccc(O)cc1,108%
7,O=C1NC(=O)C(c2c[nH]c3ccccc23)=C1c1c[nH]c2ccccc12,23%
8,O=C(c1ccccc1)c1ccc(N2CCOCC2)cc1O,113%
9,Nc1ncnc2[nH]nc(Nc3ccc(F)cc3)c12,110%
10,Cn1c2ccccc2c2c3c(c4c5ccccc5n(CCC#N)c4c21)CNC3=O,6%
11,CCCCc1c(-c2ccc(OC)cc2)[nH]c2nccnc12,90%
12,Cn1sc(=O)n(Cc2ccccc2)c1=O,54%
13,COc1cc2c(cc1OC)-c1n[nH]c(Nc3cccc(F)c3)c1C2,108%
14,CC(C)(C)n1nc(Cc2cccc3ccccc23)c2c(N)ncnc21,97%
15,Nc1ncnc2c1c(-c1ccc(Oc3ccccc3)cc1)cn2C1CCCC1,103%
16,NC(=O)Nc1sc(-c2ccc(F)cc2)cc1C(N)=O,77%
17,CCCC(=O)Oc1ccc2[nH]c(C(=O)c3cc4ccccc4[nH]3)cc2c1,93%

# Target: Protein kinase C beta type (Homo sapiens) (UniProt P05771)
# Settings: at 1 µM
# Remark: another data set of the same source
row,SMILES,residual activity
1,COc1ccc2c(c1)c(C1=C(c3c[nH]c4ccccc34)C(=O)NC1=O)cn2CCCN(C)C,4%
2,O=C(O)/C=C/c1cc(Br)c(Br)c(Br)c1Br,97%
3,COc1cc2ncnc(Nc3cccc(Cl)c3)c2cc1OC,107%
4,COc1cc2nccc(Oc3ccc(NC(=S)NC(=O)c4ccccc4C)cc3)c2cc1OC,98%
5,CN(C)S(=O)(=O)c1ccc2c(c1)/C(=C/c1cc3c([nH]1)CCCC3)C(=O)N2,116%
6,O=C(CCCc1ccc(-c2ccccc2F)cc1)Nc1ccc(O)cc1,108%
7,Oc1cccc(-c2nc(N3CCOCC3)c3oc4ncccc4c3n2)c1,98%
8,O=C1NC(=O)C(c2c[nH]c3ccccc23)=C1c1c[nH]c2ccccc12,75%
9,Nc1ncnc2[nH]nc(Nc3ccc(F)cc3)c12,113%
10,CCCCc1c(-c2ccc(OC)cc2)[nH]c2nccnc12,104%
11,Cn1sc(=O)n(Cc2ccccc2)c1=O,89%
12,COc1cc2c(cc1OC)-c1n[nH]c(Nc3cccc(F)c3)c1C2,110%
13,CC(C)(C)n1nc(Cc2cccc3ccccc23)c2c(N)ncnc21,104%
14,Nc1ncnc2c1c(-c1ccc(Oc3ccccc3)cc1)cn2C1CCCC1,99%
15,NC(=O)Nc1sc(-c2ccc(F)cc2)cc1C(N)=O,105%
16,CCCC(=O)Oc1ccc2[nH]c(C(=O)c3cc4ccccc4[nH]3)cc2c1,100%

# — ChEMBL document CHEMBL2218924, “A broad activity screen in support of a chemogenomic map for kinase signalling research and drug discovery” (Biochem J, 2013)
